IMPase Li cell = cell-permeable IMPase inhibitors with lithium potentiation | Potency, µM (top dose mostly 59.4 µM), usual class: inhibitors | CHO-M1 cells, IP1 TR-FRET (IP-One), carbachol + lithium | 210,000 compounds, 0.35% hits;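 note: IP1 builds up when IMPase is blocked and the TR-FRET signal falls; nearly all actives have a fitted effect of over 50% in size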
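CHO cells stably expressing M1 receptor (2000/well, cultured 16–30 h) treated 30 min at 37C with compound plus low lithium. Cytosolic IP1 by TR-FRET (665/620 ratio and 620 channel) after 10 min lysis; AC50 by Hill fit.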
HPGD inh = inhibitors of human 15-hydroxyprostaglandin dehydrogenase (HPGD) | P15428 | purified HPGD, NADH fluorescence kinetic, PGE2 substrate | Potency, µM, usual class: inhibitors | 150,000 compounds, 4.3% hits | AID 894; active = well fitted inhibition curve with a large enough effect, not every such curve was filed as active; inconclusive = small, poorly fitted or top-dose-only effect, or another doubt; inactive = no such curve, though single readings can be large or run the other way
Target sequence (P15428 whole entry, looked up): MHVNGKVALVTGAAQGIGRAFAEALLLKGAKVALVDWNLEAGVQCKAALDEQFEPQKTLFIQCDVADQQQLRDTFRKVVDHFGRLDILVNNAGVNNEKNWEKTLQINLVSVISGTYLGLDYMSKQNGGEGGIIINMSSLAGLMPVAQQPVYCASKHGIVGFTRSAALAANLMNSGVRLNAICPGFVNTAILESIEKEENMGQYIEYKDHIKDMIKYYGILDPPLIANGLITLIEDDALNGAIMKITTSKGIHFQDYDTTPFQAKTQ
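NADH formation kinetics: reaction with 30 uM PGE2 and 1 mM NAD+ (final), 20 nM enzyme, Tris-HCl pH 8 with Tween 20, after 15 min compound preincubation at room temperature. Fluorescence change, last versus first of five reads.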
15-hLO-2 inh = 15-hLO-2 (ALOX15B) enzyme inhibition; O15296; purified 15hLO-2, xylenol orange hydroperoxide absorbance; Potency, µM (doses to about 57.1 µM), most hits filed as inhibitors; 110,000 compounds, 0.56% hits; AID 881; note: nearly all actives have a fitted effect of over 60% in size
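Read-out: hydroperoxide product oxidises ferrous iron, measured as xylenol orange complex via the 573-to-405 nm absorbance ratio after 30 min. Reaction: 50 nM enzyme, 15 min compound preincubation, 45 uM arachidonic acid, 90 min RT, Hepes pH 7.5 with Triton X-100.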
PNC inhibitor = perinucleolar compartment assembly inhibition; 140,000 compounds, 3.1% hits; AID 2417; activity change (PNC), negative = inhibition, % at 10 µM; PC3M PTB-GFP, PNC prevalence imaging, 16 h; stronger effect = lower value;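 active = readout at or below -70, meaning at least 70% loss of cells showing the perinucleolar compartment, a nuclear body marking cancer cells; inconclusive = readout between -30 and a set limit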
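Compounds are pinned in duplicate onto adhered PC3M cells stably expressing GFP-tagged PTB and incubated 16 h at 37 C. Cells are then fixed, nuclei stained with Hoechst, and PNC-positive cells counted.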
IMPase cell inh = cell-permeable inhibitors of inositol monophosphatase (IMPase); P97697; CHO-M1 cells, IP1 accumulation, HTRF TR-FRET ratio; inhibition (IP1 accumulation), % at 46.1 µM; 120,000 tested, under 10 active; AID 901; active = well fitted curve in the direction sought with a large enough effect in the signal ratio, not every such curve was filed as active; inconclusive = small, poorly fitted or top-dose-only effect, or a change in a side signal; inactive = no such curve, though single readings can be large or run the other way; the % refers to the signal ratio;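 note: cells stimulated with carbachol in lithium chloride buffer; higher means more IMPase inhibition seen as more IP1 and lower FRET ratio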
Target sequence (P97697 whole entry, looked up): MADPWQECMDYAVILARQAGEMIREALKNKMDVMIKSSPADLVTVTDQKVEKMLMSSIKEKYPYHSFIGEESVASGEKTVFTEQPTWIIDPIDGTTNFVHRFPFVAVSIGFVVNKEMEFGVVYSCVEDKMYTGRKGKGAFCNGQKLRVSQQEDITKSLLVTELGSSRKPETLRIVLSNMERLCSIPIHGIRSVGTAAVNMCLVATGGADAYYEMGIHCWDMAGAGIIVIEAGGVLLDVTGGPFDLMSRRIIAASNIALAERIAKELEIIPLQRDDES
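The IP-One HTRF competitive assay in carbachol-stimulated CHO-M1 cells quantifies cellular IP1. Compounds spanned up to 46 uM final, and activity is expressed as AC50 from concentration-response fits of the ratio and donor data.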
ALOX12 inhib = 12-hLO (ALOX12) enzyme inhibition; P18054; purified 12-hLO, xylenol orange hydroperoxide absorbance; Potency, µM (series often up to 57.1 µM), actives largely listed as inhibitors; 150,000 compounds, 0.12% hits; AID 1452; note: nearly all actives have a fitted effect of over 55% in size
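150 nM 12hLO, 25 mM Hepes pH 7.0 + 0.01% Triton X-100; cpd preinc 15 min RT; 40 uM arachidonic acid, 30 min RT; Fe-XO 30 min; A573/A405 ratio as read-out.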
A number is an active result; 0 = inactive; ? = inconclusive; - = no result given; [ ] = remark or other dose. The list is not random: actives were taken first. Their share in the collection is about 5.4%. Unless noted, calls come from the whole dose curve; as a rule, active = well fitted curve in the direction sought with a large enough effect; inconclusive = small, poorly fitted or top-dose-only effect, or another doubt; inactive = no such curve, though single readings can be large; an effect the other way counts as inactive or inconclusive.

SMILES	IMPase Li cell	HPGD inh	15-hLO-2 inh	PNC inhibitor	IMPase cell inh	ALOX12 inhib
O=C(Nc1cccc(F)c1)N1CC[C@@]2(CCCNC2)C1	0	0	0	-	-	0
O=[N+]([O-])c1cc(/C=N/n2c(-c3cccnc3)n[nH]c2=S)ccc1Cl	0	4µM	-	0	0	0
Cc1cccc2c1N(CCCOc1ccc(C(C)(C)C)cc1)C(=O)C2=O	0	8.9µM	?	?	0	0
CCC(C)NS(=O)(=O)c1ccc(NC(=O)c2cccs2)cc1 (centres undefined)	0	-	-	-	-	-
CCOCC(=O)Nc1cccc(NC(C)=O)c1	0	0	0	?	0	0
Cc1cccc(-c2nc3ccccc3n3c(-c4ccccc4)c4c(=O)n(C)c(=O)n(C)c4c23)c1	-	-	-	-	0	-
O=C(NCC1CCCO1)c1ccc(C(=O)NCC2CCCO2)cc1 (centres undefined)	0	0	0	0	0	0
Cc1ccc(C=Nc2ccccc2C(=O)Nc2ccccc2)cc1	0	?	-	0	-	0
CN(C(=O)c1coc(=O)c2ccccc12)c1ccc(Br)cc1	0	-	-	-	-	-
CCOc1ccccc1NC(=O)c1cnn2c(C(F)F)cc(-c3ccccc3)nc12	-	-	-	-	0	-
CCCCOC(=O)Nc1ccccc1C(=O)N1CCCC1	0	0	-	-113.4	-	0
CC1=C(C(=O)OCC2CCCCC2)C(c2ccc(Cl)cc2)CC(=O)N1 (centres undefined)	-	-	-	-	0	-
Cn1c(=O)[nH]c(=O)c2c1nc(NCCCn1ccnc1)n2CCOc1ccccc1	0	0	0	0	0	0
CC(=O)c1c(C)n(-c2ccccc2)c2ccc(O)cc12	0	5µM	0	0	0	0
COC(=O)c1ccc(C)c(NS(=O)(=O)c2ccc(OC)cc2)c1	0	0	0	-94	0	0
CO[C@@H]1/C=C\O[C@@]2(C)Oc3c(C)c(O)c4c(c3C2=O)C(=N[C@H]2CC[C@H](O)O[C@@H]2C)C=C(NC(=O)/C(C)=C\C(=O)[C@@H]2C[C@@H]2[C@@H](O)[C@H](C)[C@@H](O)[C@H](C)[C@H](OC(C)=O)[C@@H]1C)C4=O	0	0	0[11.4 µM]	-	-	0[11.4 µM]
CCOC(=O)c1sc(NC(=O)CSc2nncs2)c(C(=O)OCC)c1C	0	28.2µM	0	0	0	0
CC(C)(C)COS(=O)OCC(C)(C)C	0	0	0[11.4 µM]	-	-	0[11.4 µM]
CC(=O)N(C)c1ccc(NC(=O)c2ccco2)cc1	0	0	0	0	0	0
COc1ccc(N(CC(=O)NCCSC2CCCCC2)S(C)(=O)=O)c(OC)c1	0	22µM	0	?	0	0
CC(C)C[C@@H](CC(=O)N[C@@H](CCCN)CC(=O)N[C@@H]1CCCC[C@H]1C(=O)N[C@H](CC(=O)N[C@@H](CCC(=O)O)CC(=O)O)Cc1c[nH]c2ccccc12)NC(=O)[C@@H]1CNCC[C@H]1N	0	0	-	-	-	0
C=C(C)Cn1c(SCC(=O)Nc2cc(C)ccc2C)nc2sc3c(c2c1=O)CCCC3	-	-	-	-	0	-
COc1ccc(C2=CC(=O)CC(c3ccccc3)C2)cc1 (centres undefined)	0	-	-	-	-	-
O=C(NCC1CC1)[C@H]1C[C@@H]1[C@H](NP(=O)(c1ccccc1)c1ccccc1)c1ccccc1	0	0	0	-	-	0
Cc1noc(C)c1CSc1ccccc1C(=O)N1CCN(c2ccccc2)CC1	0	0	-	-100	0	0
SMILES	IMPase Li cell	HPGD inh	15-hLO-2 inh	PNC inhibitor	IMPase cell inh	ALOX12 inhib
CC1=CC(C)(C)Nc2ccc(OC(=O)CN3C(=O)c4cccc5cccc(c45)C3=O)cc21	0	0	12.6µM	0	0	0
Cc1c(C)c(C)c(CC2(C)CSC2)c(CC2(C)CSC2)c1C	0	0	0[11.4 µM]	-	-	0[11.4 µM]
COC(=O)c1ccc(Oc2c(C)oc3c(CN4CCN(C)CC4)c(O)ccc3c2=O)cc1	12.6µM	?	0	0	0	0
Cc1ccccc1Nc1c(-c2cccnc2)nc2ccc(Cl)cn12	-	-	-	-	0	-
COc1ccc(-n2c(=O)c(CCc3ccccc3)nc3cnc(OC)nc32)cc1	0	-	0	-	-	-
COc1cccc(C2C(C(=O)c3cc4ccccc4o3)=C(O)C(=O)N2c2cc(C)on2)c1OC (centres undefined)	11µM	0	0	0	?	0
Cc1cc2ncn(CC(=O)O)c2cc1C	0	0	0[11.4 µM]	-	-	0[11.4 µM]
O=C(C1CC(c2ccccc2O)=NO1)N1CCCCC1 (centres undefined)	0	7.9µM	0	?	0	0
CC(=O)c1ccc(NC(=O)c2cc(Cl)sc2Cl)cc1	0	0	-	0	0	0
CCOC(=S)NC(=O)c1sc2ccccc2c1Cl	?	0	?	-109	0	0
